Counter-ions that a name gives are not always drawn. The campaign covered roughly 1,500 compounds. About 30 (2%) showed activity.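 Rule for the calls: active = robust z-score below -2; a few such results were not called.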 Many of the other results were omitted from the sample, so actives are more common in it than they were.
Each molecule was assayed on optoTopBP1 Flp-In 293 T-REx (HEK293) cells (assay: light-induced TopBP1 condensate (nuclear foci) count, plate-normalised robust z-score vs non-control wells; higher = more TopBP1 condensates (negative = condensation inhibitor), active = hit call of the paper). Conditions: 10 µM; incubation time 2 h.

SMILES | light-induced TopBP1 condensate (z-score)
O=C([O-])c1ccccc1-c1c2cc(Br)c(=O)cc-2oc2[c]([Hg+])c([O-])c(Br)cc12.[Na+].[Na+].[OH-] [Merbromin] | -0.221 (inactive)
C[C@]12CC[C@H]3[C@@H](CCC4=CC(=O)CC[C@@H]43)[C@@H]1CC[C@@H]2O [Nandrolone] | 2.28 (inactive)
COc1cc2c(c(OC)c1OC)-c1ccc(OC)c(=O)cc1[C@@H](NC(C)=O)CC2 [Colchicine] | -1.18 (inactive)
C[C@]12CC[C@H](O)C[C@H]1CC[C@@H]1[C@@H]2C[C@@H](O)[C@]2(C)[C@@H](C3=CC(=O)OC3)CC[C@]12O [Digoxigenin] | -2.51 (active)
CN1C(=O)COc2c(C(=O)NC3CN4CCC3CC4)cc(Cl)cc21 (stereo not given) [Azasetron hydrochloride] | 0.519 (inactive)
CC(=O)O[C@H]1CC[C@@]2(C)C(=CC[C@@H]3[C@@H]2CC[C@]2(C)C(=O)CC[C@@H]32)C1 [Dehydroisoandosterone 3-acetate] | -0.674 (inactive)
CC(=O)O[C@H]1C[C@H](O[C@H]2[C@@H](O)C[C@H](O[C@H]3[C@@H](O)C[C@H](O[C@H]4CC[C@@]5(C)[C@H](CC[C@@H]6[C@@H]5C[C@@H](O)[C@]5(C)[C@@H](C7=CC(=O)OC7)CC[C@]65O)C4)O[C@@H]3C)O[C@@H]2C)O[C@H](C)[C@H]1O[C@@H]1O[C@H](CO)[C@@H](O)[C@H](O)[C@H]1O [Lanatoside C] | -1.56 (inactive)
C[CH2][Hg][S]c1ccccc1C(=O)[O-].[Na+] [Thimerosal] | -8.21 (active)
C[C@]12CC[C@H](O)C[C@@H]1CC[C@@H]1[C@@H]2CC[C@]2(C)C(=O)CC[C@@H]12 [Epiandrosterone] | -0.588 (inactive)
C[N+]1(C)[C@@H]2CC[C@H]1C[C@@H](OC(=O)C(CO)c1ccccc1)C2 (stereo not given in full) [Methylatropine nitrate] | -0.568 (inactive)
C[C@]12CC[C@@H](O)C[C@@H]1CC[C@@H]1[C@@H]2CC[C@]2(C)C(=O)CC[C@@H]12 [Androsterone] | 0.981 (inactive)
C[C@]12CC[C@@H](O)C[C@H]1CC[C@@H]1[C@@H]2CC[C@]2(C)C(=O)CC[C@@H]12 [3-alpha-Hydroxy-5-beta-androstan-17-one] | -0.529 (inactive)
C[C@]12CC[C@H](O)C[C@H]1CC[C@@H]1[C@@H]2CC[C@]2(C)[C@@H](C3=CC(=O)OC3)CC[C@]12O [Digitoxigenin] | -2.06 (active)
COc1cc([C@@H]2c3cc4c(cc3[C@H](O)[C@H]3COC(=O)[C@H]23)OCO4)cc(OC)c1OC [Podophyllotoxin] | -2.43 (active)
C[C@]12CCC(=O)C=C1C=C[C@@H]1[C@@H]2CC[C@@]2(C)[C@H]1CC[C@@]2(O)CCC(=O)O [Canrenoic acid potassium salt] | 1.33 (inactive)
CO[C@]12C[C@@H](COC(=O)c3cncc(Br)c3)CN(C)[C@@H]1Cc1cn(C)c3cccc2c13 [Nicergoline] | -0.703 (inactive)
C#C[C@]1(O)CC[C@H]2[C@@H]3CCC4=CC(=O)CCC4=C3C=C[C@@]21CC [Gestrinone] | 0.545 (inactive)
COc1ccc(CCN)cc1OC [Homoveratrylamine] | -1.31 (inactive)
CC(=O)NC1CCSC1=O (racemic) [N-Acetyl-DL-homocysteine Thiolactone] | -0.247 (inactive)
CC(CCc1ccccc1)NC(C)C(O)c1ccc(O)cc1 (stereo not given) [Nylidrin] | 0.555 (inactive)

— the supplement of paper PMC12582362
